From PubChem BioAssay AID2284148 (EPA ToxCast)
The source made the active and inactive calls. The calls were made as follows: active = hit-call score of the fitted dose curve at least 0.9, where 1 is the maximum; inactive = score below 0.9.

What follows are compounds tested against human Cholecystokinin Receptor CCK1 (CCKA) Agonism, CCKAR (gene 886) (UniProt P32238) (assay: ERF_TW_GPCR_hCCKAR: Eurofins (ERF) G Protein-Coupled Receptor (GPCR) Radioligand Binding LeadHunter Assay for human Cholecystokinin Receptor CCK1 (CCKA) Agonism).
Chain of human Cholecystokinin Receptor CCK1 (CCKA) Agonism, CCKAR (gene 886) (P32238 whole entry, looked up): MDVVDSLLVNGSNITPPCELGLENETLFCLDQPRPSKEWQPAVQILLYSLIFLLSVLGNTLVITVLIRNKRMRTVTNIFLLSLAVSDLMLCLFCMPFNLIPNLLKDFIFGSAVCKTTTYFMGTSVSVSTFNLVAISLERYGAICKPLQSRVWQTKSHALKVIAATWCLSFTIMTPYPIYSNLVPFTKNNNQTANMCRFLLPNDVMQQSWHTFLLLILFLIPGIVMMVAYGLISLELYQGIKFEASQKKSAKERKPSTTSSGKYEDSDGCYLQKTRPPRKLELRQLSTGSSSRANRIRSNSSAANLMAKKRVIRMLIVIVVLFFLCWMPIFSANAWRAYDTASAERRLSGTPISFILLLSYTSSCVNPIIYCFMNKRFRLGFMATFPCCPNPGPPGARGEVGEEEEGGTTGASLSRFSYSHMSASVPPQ
Experimental: ERF_TW_GPCR_hCCKAR is a biochemical, single-readout assay that uses extracted gene-proteins in a cell-free assay. Measurements were taken 1 hour after chemical dosing in a 96-well plate. See CCK1 (CCKA) Human Cholecystokinin GPCR Binding (Antagonist Radioligand) Assay, Panlabs.ERF_TW_GPCR_hCCKAR is an assay component calculated from the ERF_TW_GPCR_hCCKAR assay. It is designed to measure radioligand binding using a type of binding reporter as detected by scintillation counting with radiometry technology.Data from the assay component ERF_TW_GPCR_hCCKAR was analyzed at the assay endpoint, ERF_TW_GPCR_hCCKAR, in the positive analysis fitting direction relative to DMSO as the negative control and baseline of activity. Using a type of binding reporter, loss-of-signal activity can be used to understand changes in binding as they relate to gene CCKAR. To generalize the intended target to other relatable targets, this assay endpoint is annotated to the gpcr intended target family, where the subfamily is cholecystokinin.
1321-N1 (human astrocytoma) stably transfected with a plasmid encoding the human recombinant CCK1 receptor are used to prepare membranes in modified HEPES buffer pH 7.4. A 5 ug aliquot of membrane is incubated with 0.11 nM [125I]CCK-8 for […] at 25C. […] Membranes are filtered and washed, the filters are then counted to determine [125I]CCK-8 specifically bound. […]

| SMILES | outcome | AC50 |
| --- | --- | --- |
| CCCCC[C@H](O)CC(=O)CCc1ccc(O)c(OC)c1 | inactive |  |
| O=C(/C=C/c1ccc(O)cc1)CC(=O)/C=C/c1ccc(O)cc1 |  | 1990 nM (active) |
